Several values for one entry are separate records, joined by “and”; a condition that tells them apart may be missing. Equal values may be shown once. Whole data set: some 1,700 compounds, median “fraction of GFP-LC3-positive cells (≥5 vesicles/cell)” near 0.058, cut for the highest 2% near 0.59. Many of the other results were omitted from the sample, so the highest values are more common in it than they were.
System: CbCln3 +/+ GFP-LC3 cerebellar neuronal cells
Experiment: fraction of GFP-LC3-positive cells (≥5 vesicles/cell); higher = more autophagosome accumulation
Outline: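 In 384-well plates at 2 × 10^3 cells per well, GFP-LC3-expressing wild-type or mutant CbCln3 cerebellar cells took ~50 nL of compound in DMSO by pin transfer, in duplicate, for 24 h at 33 °C. Staining with Hoechst 33342 and LysoTracker Red over the final 30 min preceded fixation in 3.2% PFA and imaging of three fields per well at 10×. CellProfiler then counted GFP-LC3 vesicles in each cell, and out-of-focus images were dropped before the fraction of cells with 5 or more vesicles was averaged over duplicates.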

| Structure (SMILES) | fraction of GFP-LC3-positive cells |
| --- | --- |
| COc1ccc2cc1Oc1ccc(cc1)C[C@H]1c3cc(c(OC)cc3CCN1C)Oc1c(OC)c(OC)cc3c1[C@H](C2)N(C)CC3 [Tetrandrine] | 0.0783 |
| C=C(C)[C@@H]1CC[C@]2(C(=O)O)CC[C@]3(C)[C@H](CC[C@@H]4[C@@]5(C)CC[C@H](O)C(C)(C)[C@@H]5CC[C@]43C)[C@@H]12 [Betulinic acid] | 0.0563 |
| Cc1ccsc1/C=C/C1=NCCCN1C.O=C(O)C(O)C(O)C(=O)O [Morantel tartrate] | 0.0668 |
| CCN(CC)C(=S)SSC(=S)N(CC)CC [Disulfiram] | 0.687 |
| O=C(O)CCC(=O)c1ccc(-c2ccccc2)cc1 [Fenbufen] | 0.0751 |
| CC[C@]1(O)C[C@@H]2CN(CCc3c([nH]c4ccccc34)[C@@](C(=O)OC)(c3cc4c(cc3OC)N(C)[C@H]3[C@@](O)(C(=O)OC)[C@H](OC(C)=O)[C@]5(CC)C=CCN6CC[C@]43[C@@H]65)C2)C1.O=S(=O)(O)O [vinblastine] | 0.691 |
| CCCCCCCC/C=C\CCCCCCCC(=O)OC[C@@H](O)COP(=O)(O)O | 0.039 |
| CCCCCCCC/C=C\CCCCCCCC(=O)OC[C@@H](O)COP(=O)(O)O [Lysophosphatidic acid] | 0.0399 |
| COc1cc2nc(N3CCN(C(=O)C4CCCO4)CC3)nc(N)c2cc1OC.Cl (stereo not drawn) [Terazosin hydrochloride] | 0.0471 |
| COc1cc2nc(N3CCN(C(=O)c4ccco4)CC3)nc(N)c2cc1OC.Cl [Prazosin hydrochloride] | 0.156 |
| COc1cc2nc(N3CCN(C(=O)c4ccco4)CC3)nc(N)c2cc1OC [prazocin] | 0.899 |
| C[C@]12CC[C@@H]3c4ccc(O)cc4CC[C@H]3[C@@H]1CCC2=O [Estrone] | 0.0194 |
| CC(C)=CC[C@@H](O)C1=CC(=O)c2c(O)ccc(O)c2C1=O [Shikonin] | 0.7 |
| CC/C=C\C/C=C\C/C=C\C/C=C\C/C=C\CCCC(=O)O [Eicosapentaenoic acid (20:5 n-3)] | 0.0669 |
| CC/C=C\C/C=C\C/C=C\C/C=C\C/C=C\CCCC(=O)O | 0.047 |
| Clc1ccc(C(Cn2ccnc2)OCc2csc3c(Cl)cccc23)c(Cl)c1.O=[N+]([O-])O (stereo not drawn) [Sertaconazole nitrate] | 0.0474 |
| O=C(O)c1cc(N(Cc2ccccc2O)Cc2cc(O)ccc2O)ccc1O | 0.0412 |
| O=C(O)c1cc(N(Cc2ccccc2O)Cc2cc(O)ccc2O)ccc1O [Lavendustin A] | 0.0834 |
| CCCCNc1c(C(=O)OCC)c(C)nc2c1cnn2CC.Cl [Tracazolate hydrochloride] | 0.0505 |
| Cc1c(OCC(F)(F)F)ccnc1CS(=O)c1nc2ccccc2[nH]1 (stereo not drawn) [Lansoprazole] | 0.0343 |
| COC1=CC(=O)C[C@@H](C)[C@]12Oc1c(Cl)c(OC)cc(OC)c1C2=O [Griseofulvin] | 0.172 |
| Cc1ncc(C[n+]2csc(CCO)c2C)c(N)n1.Cl.[Cl-] [Thiamine hydrochloride] | 0.0725 |

| Structure (SMILES) | fraction of GFP-LC3-positive cells |
| --- | --- |
| CC[C@H](C)C(=O)O[C@H]1C[C@@H](C)C=C2C=C[C@H](C)[C@H](CC[C@@H]3C[C@@H](O)CC(=O)O3)[C@H]21 [Mevinolin (lovastatin)] | 0.203 |
| CC(C)(Oc1ccc(C2CC2(Cl)Cl)cc1)C(=O)O (stereo not drawn) [Ciprofibrate] | 0.0359 |
| CCN(CC)C(=O)N1CCN(C)CC1.O=C(O)CC(O)(CC(=O)O)C(=O)O [Diethylcarbamazine citrate] | 0.0418 |
| CC(=O)O[C@H]1C(=O)[C@@]2(C)C([C@H](OC(=O)c3ccccc3)[C@]3(O)C[C@H](OC(=O)[C@H](O)[C@@H](NC(=O)c4ccccc4)c4ccccc4)C(C)=C1C3(C)C)[C@]1(OC(C)=O)CO[C@@H]1C[C@@H]2O (stereo partly drawn) [taxol =paclitaxel] | 0.536 |
| CC(=O)O[C@H]1C(=O)[C@@]2(C)[C@H]([C@H](OC(=O)c3ccccc3)[C@]3(O)C[C@H](OC(=O)[C@H](O)[C@@H](NC(=O)c4ccccc4)c4ccccc4)C(C)=C1C3(C)C)[C@]1(OC(C)=O)CO[C@@H]1C[C@@H]2O [Paclitaxel] | 0.642 |
| CS(=O)c1ccc(-c2nc(-c3ccc(F)cc3)c(-c3ccncc3)[nH]2)cc1 (stereo not drawn) | 0.023 |
| Cc1cnc(C(=O)NCCc2ccc(S(=O)(=O)NC(=O)NC3CCCCC3)cc2)cn1 [Glipizide] | 0.057 |
| CCOC(=O)n1ccn(C)c1=S [Carbimazole] | 0.0518 |
| N=C(N)NCC1COC2(CCCCC2)O1.N=C(N)NCC1COC2(CCCCC2)O1.O=S(=O)(O)O (stereo not drawn) [Guanadrel sulfate] | 0.041 |
| CC/C=C/C/C=C/C/C=C/CCCCCCCCCC(=O)O [Eicosatrienoic acid (20:3 N-3)] | 0.0456 |
| CCCCC/C=C/C/C=C/CCCCCCCCCCCC(=O)O [13(Z),16(Z)-Docosadienoic acid] | 0.0709 |
| CC(=O)OCC(=O)[C@@]1(OC(C)=O)[C@@H](C)C[C@H]2[C@@H]3C[C@H](F)C4=CC(=O)C=C[C@]4(C)[C@@]3(F)[C@@H](O)C[C@@]21C [Diflorasone Diacetate] | 0.085 |
| O=C1Cc2c([nH]c3ccc(Br)cc23)-c2ccccc2N1 | 0.0413 |
| CCCNC(=O)[C@H]1O[C@@H]1C(=O)N[C@H](C(=O)N1CCC[C@H]1C(=O)OC)C(C)CC (stereo partly drawn) | 0.399 and 0.352 |
| CNCCC(Oc1ccccc1OC)c1ccccc1.Cl (stereo not drawn) [Nisoxetine hydrochloride] | 0.0525 |
| C[C@@H](O)[C@H]1C(=O)N2C(C(=O)O)=C(S[C@@H]3CN[C@H](C(=O)N(C)C)C3)[C@H](C)[C@H]12 [Meropenem] | 0.0612 |
| Nc1ccc(C(=O)NCC(=O)O)cc1 [Aminohippuric acid] | 0.0809 |
| COc1ccc(Cl)cc1C(=O)NCCc1ccc(S(=O)(=O)NC(=O)NC2CCCCC2)cc1 | 0.0797 |
| CC(C)Cc1ccc([C@H](C)C(=O)O)cc1 [S-(+)-ibuprofen] | 0.0447 |
| O=[N+]([O-])c1cccc2c(Br)n[nH]c12 [Bromo-7-nitroindazole [3-Bromo-7-nitroindazole]] | 0.0548 |
| C1COC(NC(C2CC2)C2CC2)=N1.C1COC(NC(C2CC2)C2CC2)=N1.O=C(O)/C=C/C(=O)O [Rilmenidine hemifumarate] | 0.0609 |
